Measured values published in PubChem BioAssay AID720518 (National Center for Advancing Translational Sciences (NCATS), 2013).
Records with an inconclusive call do not appear. A call without a number means that no potency is given here. Active and inactive are the calls of the source. The call rests on the fitted dose curve.

Experiment: qHTS for Inhibitors of Cell Surface uPA Generation: Wild-type Protective Antigen (WT-PrAg) Counterscreen for Cherry-picked Compounds

Cc1ccc(S(=O)(=O)N2CCOCC2)cc1C(=O)OC1CCOC1=O (stereo not given)
Potency: inactive

CCCCNc1c(-c2ccc(-c3cccc(Cl)c3)cc2)nc2ccccn12
Potency: inactive

CCNc1nc(Nc2ccc(C)c(Cl)c2)c2cnn(C)c2n1
Potency: inactive

CCc1ccc(N2CC(C(=O)Nc3ccc4c(c3)OCO4)CC2=O)cc1 (stereo not given)
Potency: inactive

Cc1ccc(N2C(=O)c3ccccc3C2(O)c2ccccc2)cc1 (stereo not given)
Potency: inactive

CCn1nc(C)c(CNC(=O)C2CCC(=O)N(CCc3ccc(OC)cc3)C2)c1C (stereo not given)
Potency: inactive

COc1ccc2[nH]cc(S(=O)(=O)c3ccc(C(C)C)cc3)c(=O)c2c1
Potency: inactive

Cc1ccc([C@H]2C(C(=O)O)=CC[C@@H](c3cccc(C)c3)N2S(=O)(=O)c2ccc(C)cc2)cc1
Potency: inactive

O=[N+]([O-])c1ccc(SCc2ccncc2)nc1
Potency: inactive

CCCC1=NN(C(=O)Cc2ccc(OC)cc2)C(O)(C(F)(F)F)C1 (stereo not given)
Potency: inactive

CCc1ccc(S(=O)(=O)NCCc2cn3cccc(C)c3n2)s1
Potency: inactive

COc1cc(C(C)=O)ccc1OCc1cn(CC(=O)c2ccc(O)cc2)nn1
Potency: inactive

CCc1ccccc1NC(=O)CN(C)C(=O)CSc1nnc(Nc2cccc(C)c2C)s1
Potency: inactive

CCCCCn1c(=O)c(C(=O)Nc2ccccn2)c(O)c2ccccc21
Potency: inactive

COc1ccc(N(CN2C(=O)c3ccccc3C2=O)C(=O)C(C)C)cc1
Potency: inactive

COc1ccccc1CNC(=O)CCCn1nc(C)c2c(C)n(-c3ccccc3)nc2c1=O
Potency: inactive

COC(/C=C/Nc1ccc(Cl)cc1)=C(C#N)C#N
Potency: inactive

O=C(CN1CCCC1)Nc1cccc(Cl)c1Cl
Potency: inactive

Cn1nc(N2CCN(S(=O)(=O)c3ccccc3)CC2)c(=O)n(C)c1=O
Potency: inactive

CCN1CCN(C(c2ccccc2)c2nnnn2Cc2ccc3c(c2)OCO3)CC1 (stereo not given)
Potency: inactive

CC[C@]1(C(=O)OC)[C@H]2C(=O)N(C)C(=O)[C@H]2[C@H]2CN(C)C(=NC3CCCCC3)N21
Potency: inactive

CCCCn1c(-c2cccnc2)nc2cc3[nH]c(=O)c(C(C)C)nc3cc21
Potency: inactive

O=C(NNC(=O)C1CC(c2cccs2)=NO1)Nc1ccccc1 (stereo not given)
Potency: inactive

O=C(C1=C[C@H](c2ccccc2)C[C@H](OCCCCO)O1)N1CCN(Cc2ccc3c(c2)OCO3)CC1
Potency: inactive

Cc1noc(C)c1COc1ccc(C(=O)O)cc1
Potency: inactive

Cc1ccc(OCc2cc(C(=O)N(C)Cc3cc(C4CC4)n[nH]3)no2)cc1C
Potency: inactive

NC(=O)C1CCN(C(=O)c2cccc3ccccc23)CC1
Potency: inactive

CCNC(=S)NNC(=O)c1ccncc1
Potency: inactive

COc1ccc(OC)c(NC(=O)C2CCCN2C(=O)C2CCC(C)CC2)c1 (stereo not given)
Potency: inactive

COc1cccc(CNC(=O)C2CCCN(S(=O)(=O)c3ccc4c(c3)C(C)(C)C(=O)N4C)C2)c1 (stereo not given)
Potency: inactive

Cc1nc(NC(=O)CSc2nnc(C3CC3)n2C)sc1C(=O)N(C)C
Potency: inactive

CCn1c(=O)cc(C(=O)OC)sc1=Nc1ccc(F)c(F)c1
Potency: inactive

CCS(=O)c1scc(-c2ccc(Cl)cc2)c1C#N (stereo not given)
Potency: inactive

CCOc1ccc(-c2n[nH]c(=S)n2Cc2ccccc2)cc1
Potency: inactive

CC(C(=O)Nc1nccs1)c1ccc([N+](=O)[O-])cc1 (stereo not given)
Potency: inactive

CCOC(=O)N1CCN(c2c(NCCCN3CCCCCC3)c(=O)c2=O)CC1
Potency: inactive

Cc1ccc2oc(C(=O)N(Cc3ccc(N(C)C)cc3)C3CCS(=O)(=O)C3)c(C)c2c1 (stereo not given)
Potency: inactive

COc1cc(/C=N/NC(=O)c2ccncc2)ccc1O
Potency: inactive

COCCN(C(=O)c1ccc(OC2CCN(S(=O)(=O)N(C)C)CC2)cc1)C(C)C
Potency: inactive

Cc1cc(/C=N/NC(=O)c2ccccc2F)c(C)n1-c1ccccc1
Potency: inactive
